Values joined by “and” are separate entries in the source; they are usually repeats but may differ in a detail not shown here. Identical values can stand only once. Results filed as inconclusive are left out. A call without a number means that no potency is given here. Active and inactive are the calls of the source. Unless noted, the call rests on the fitted dose curve.
Potency means the concentration at half of the fitted maximal effect.

One assay is described as follows: qHTS assay for small molecules that induce genotoxicity in human embryonic kidney cells expressing luciferase-tagged ATAD5 (AID 651632; active means well fitted activation curve with a large enough effect in the repeat runs; further: nearly all actives have a fitted effect of over 15% in size). The settings on record: HEK293T ATAD5-luciferase induction, 16 h; series mostly up to 83.3 µM. Put shortly: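 Increased luciferase signal from ATAD5-tagged reporter cells indicates DNA-damage-driven ATAD5 induction. HEK293T cells are treated for 16 hr at 37C before detection with Amplite.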
A general note: qHTS replaces the single test concentration by a dilution series.
For `Cc1ncc([C@@H](CCCCCCc2ccc3c(n2)NCCC3)CC(=O)O)cn1`, the Potency result was “inactive”.
Same read-out and setting: the same measure for `CCCCc1nc(Cl)c(CO)n1Cc1ccc(-c2ccccc2-c2nn[nH]n2)cc1`: “inactive”; for `Cc1ccccc1N=C(N)N=C(N)N`: “inactive”.
Take `O=S(=O)(O)c1cccc(S(=O)(=O)O)c1`: the Potency result is “inactive”.
For the compound `C1CCC2(CCCCO2)OC1`, the Potency result was “inactive”.
Still for that read-out and setting: the same measure for `COc1c(N2CCNC(C)C2)c(F)cc2c(=O)c(C(=O)O)cn(C3CC3)c12` (stereo not given): “inactive”.
`CC[N+](CC)(CC(=O)Nc1c(C)cccc1C)Cc1ccccc1` (tested in a mixture with another compound): the Potency result is “inactive”.
On the same count and under the same terms, with `O=C(O)Cc1csc(-c2ccc(Cl)cc2)n1` the entry was “inactive”.
On the same count and under the same terms, with `CCCCCCC#CC(=O)OC` the entry was “inactive”.
For the compound `CCCCN(CCC(=O)OCC)C(C)=O`, the Potency result was “inactive”.
On the same count and under the same terms, the same measure for `CC(=O)NC(=O)c1ccccc1O`: “inactive”; for `CC[N+](CC)(CC)CCOc1cccc(OCC[N+](CC)(CC)CC)c1OCC[N+](CC)(CC)CC`: “inactive”; for `Cc1nc2ccc(CN(C)c3ccc(C(=O)N[C@@H](CCC(=O)O)C(=O)O)s3)cc2c(=O)[nH]1`: “inactive”.
The same measure, in the same setting: the same measure for `NC(CCC(=O)O)C(=O)O` (stereo not given): “inactive”; for `CCOC(=O)OC(C)OC1=C(C(=O)Nc2ccccn2)N(C)S(=O)(=O)c2ccccc21` (stereo not given): 3.35 µM (active).
For the compound `Cc1ncc(COP(=O)(O)O)c(C=O)c1O`, the Potency result was “inactive”.
Same read-out and setting: the same measure for `N[C@@H](CCC(=O)O)C(=O)O`: “inactive”; for `CCCC[N+](C)(CCCC)CCCC`: “inactive”.
Still for that read-out and setting: with `CO[C@@]1(NC(=O)C(C(=O)O)c2ccc(O)cc2)C(=O)N2C(C(=O)O)=C(CSc3nnnn3C)CO[C@@H]21` (stereo not given in full) the entry was “inactive”; with `CC1=C(C/C=C(\C)CCC[C@H](C)CCC[C@H](C)CCCC(C)C)C(=O)c2ccccc2C1=O`, “inactive”.
Same read-out and setting: the same measure for `C=CCCC(=O)O`: “inactive”; for `CCC(C(=O)NC(=O)NC(C)=O)c1ccccc1` (stereo not given): “inactive”.
For the compound `CCCCOC(=O)CCC(C)=O`, the Potency result is “inactive”.
Still for that read-out and setting: with `C[N+]12CCC(CC1)C(OC(=O)C(O)(c1ccccc1)c1ccccc1)C2` (stereo not given) the entry was “inactive”; with `CCCCCCCCCC[N+](C)(C)[O-]`, “inactive”; with `CC(C)(N)C#N`, “inactive”.
As to `Nc1c2c(nc3c1CCC3)CCCC2`, the Potency entry is “inactive”.
The same measure, in the same setting: the same measure for `Cc1ccc(-c2ncc(Cl)cc2-c2ccc(S(C)(=O)=O)cc2)cn1`: “inactive”.
On the same count and under the same terms, the same measure for `O=C(O)c1cn(C2CC2)c2cc(N3CCNCC3)c(F)cc2c1=O`: “inactive”; for `CC1CCC(CO)CC1` (stereo not given): “inactive”; for `FB(F)F`: “inactive”.
For the compound `COc1ccnc(CS(=O)c2nc3cc(OC(F)F)ccc3[nH]2)c1OC` (stereo not given), the Potency result was “inactive”.
Still for that read-out and setting: the same measure for `O=S(=O)(O)c1cc(O)c(O)c(S(=O)(=O)O)c1`: “inactive”; for `N[C@H](C(=O)O)[C@@H](O)c1ccc(O)c(O)c1`: “inactive”.

A short description of a further assay: qHTS assay for small molecule agonists of the p53 signaling pathway - cell viability (AID 651633). Further: nearly all actives have a fitted effect of over 30% in size. Particulars: p53RE-bla HCT-116 viability, ATP luminescence, 16 h; series mostly up to 83.3 µM. Put shortly:
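p53RE-bla cells were treated with compound for 16 hours at 37 C. Cytotoxicity was then measured as CellTiter-Glo luminescence after 30 min at room temperature.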
As for `Cc1ncc([C@@H](CCCCCCc2ccc3c(n2)NCCC3)CC(=O)O)cn1`, the Potency entry was “inactive”.
In the case of `O=C1NC(=O)C2CC=CCC12` (stereo not given), the Potency entry is “inactive”.
On to `CCCCc1nc(Cl)c(CO)n1Cc1ccc(-c2ccccc2-c2nn[nH]n2)cc1`, for which the Potency entry is “inactive”.
Still for that read-out and setting: the same measure for `Cc1ccccc1N=C(N)N=C(N)N`: “inactive”.
The same measure, in the same setting: the same measure for `O=S(=O)(O)c1cccc(S(=O)(=O)O)c1`: “inactive”.
The same measure, in the same setting: with `C1CCC2(CCCCO2)OC1` the entry was “inactive”; with `COc1c(N2CCNC(C)C2)c(F)cc2c(=O)c(C(=O)O)cn(C3CC3)c12` (stereo not given), “inactive”; with `CC[N+](CC)(CC(=O)Nc1c(C)cccc1C)Cc1ccccc1` (tested in a mixture with another compound), “inactive”.
As for `O=C(O)Cc1csc(-c2ccc(Cl)cc2)n1`, the Potency result is “inactive”.
The same measure, in the same setting: with `CCCCCCC#CC(=O)OC` the entry was “inactive”.
Still for that read-out and setting: the same measure for `CCCCN(CCC(=O)OCC)C(C)=O`: “inactive”.
Same read-out and setting: the same measure for `CC(=O)NC(=O)c1ccccc1O`: “inactive”.
Consider `CC[N+](CC)(CC)CCOc1cccc(OCC[N+](CC)(CC)CC)c1OCC[N+](CC)(CC)CC`, for which the Potency entry was “inactive”.
The same measure, in the same setting: the same measure for `Cc1nc2ccc(CN(C)c3ccc(C(=O)N[C@@H](CCC(=O)O)C(=O)O)s3)cc2c(=O)[nH]1`: 106 nM (active) and 150 nM (active); for `NC(CCC(=O)O)C(=O)O` (stereo not given): “inactive”.
`CCOC(=O)OC(C)OC1=C(C(=O)Nc2ccccn2)N(C)S(=O)(=O)c2ccccc21` (stereo not given): the Potency result is “inactive”.
For `Cc1ncc(COP(=O)(O)O)c(C=O)c1O`, the Potency result was “inactive”.
Still for that read-out and setting: the same measure for `N[C@@H](CCC(=O)O)C(=O)O`: “inactive”; for `CCCC[N+](C)(CCCC)CCCC`: “inactive”.
Turning to `CO[C@@]1(NC(=O)C(C(=O)O)c2ccc(O)cc2)C(=O)N2C(C(=O)O)=C(CSc3nnnn3C)CO[C@@H]21` (stereo not given in full), the Potency result was “inactive”.
Still for that read-out and setting: with `C=CC(=O)OCCCl` the entry was “inactive”; with `CC1=C(C/C=C(\C)CCC[C@H](C)CCC[C@H](C)CCCC(C)C)C(=O)c2ccccc2C1=O`, “inactive”; with `C=CCCC(=O)O`, “inactive”.
In the case of `CCC(C(=O)NC(=O)NC(C)=O)c1ccccc1` (stereo not given), the Potency result was “inactive”.
The same measure, in the same setting: the same measure for `CCCCOC(=O)CCC(C)=O`: “inactive”; for `C[N+]12CCC(CC1)C(OC(=O)C(O)(c1ccccc1)c1ccccc1)C2` (stereo not given): “inactive”; for `CCCCCCCCCC[N+](C)(C)[O-]`: “inactive”.
With `CC(C)(N)C#N`, the Potency result is “inactive”.
Consider `Nc1c2c(nc3c1CCC3)CCCC2`, for which the Potency entry is “inactive”.
Same read-out and setting: with `Cc1ccc(-c2ncc(Cl)cc2-c2ccc(S(C)(=O)=O)cc2)cn1` the entry was “inactive”.
Take `O=C(O)c1cn(C2CC2)c2cc(N3CCNCC3)c(F)cc2c1=O`: the Potency entry was “inactive”.
On the same count and under the same terms, the same measure for `CC1CCC(CO)CC1` (stereo not given): “inactive”.
Still for that read-out and setting: the same measure for `FB(F)F`: “inactive”.
On the same count and under the same terms, the same measure for `COc1ccnc(CS(=O)c2nc3cc(OC(F)F)ccc3[nH]2)c1OC` (stereo not given): “inactive”; for `O=S(=O)(O)c1cc(O)c(O)c(S(=O)(=O)O)c1`: “inactive”.
As for `N[C@H](C(=O)O)[C@@H](O)c1ccc(O)c(O)c1`, the Potency result is “inactive”.
